Data as given in PubChem BioAssay.
Activity calls are given as the source filed them. Unless noted, the rule behind the calls is not given here.

Experiments:
[1] = tested on: XIP peptide (Xip251-270) binding; assay: XIP fragment 251-270 binding compounds – biochemical, small-molecule microarray, fluorescence 635/667 nm, 0.1 µg/mL protein, primary screen (AID 1182); details: fluorescent protein binding, 635 nm, higher = more signal, called active from +8 up or from −8 down
XIP peptide (Xip251-270) = assay: compounds binding XIP fragment 251-270 – biochemical, small-molecule microarray, fluorescence 635/667 nm, 0.5 µg/mL protein, primary screen (AID 1183); details: fluorescence 635 nm, higher = more signal
[2] = blood-stage malaria parasite viability loss – strain 3D7, DAPI fluorescence, 100 nL, primary screen (AID 1184);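 note: parasites grown inside human red blood cells in medium with human serum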; details: P. falciparum 3D7 growth, 3 d, higher = more signal
[3] = target: Homeobox protein Hox-A13 (Mus musculus) (UniProt Q62424); assay: disruptors of Hoxa13 oligonucleotide interaction – biochemical, fluorescence polarization, labeled oligonucleotide, primary screen (AID 1185); details: Hoxa13:DNA binding, 15 min, higher = more signal, called active from +8 up or from −8 down
[4] = blockers of DNA damage checkpoint Chk1 activation – imaging, HeLa, hydroxyurea, phospho-Chk1 antibody, percent positive cells, primary screen (AID 1186); details: hydroxyurea-induced phospho-Chk1 immunofluorescence imaging, higher = more signal
[5] = blockers of DNA damage checkpoint Chk1 activation – imaging, HeLa, hydroxyurea, phospho-Chk1 nuclear intensity, primary screen (AID 1187); details: hydroxyurea-induced phospho-Chk1 immunofluorescence imaging, higher = more signal

Chain of Homeobox protein Hox-A13 (Mus musculus) (Q62424 whole entry, looked up): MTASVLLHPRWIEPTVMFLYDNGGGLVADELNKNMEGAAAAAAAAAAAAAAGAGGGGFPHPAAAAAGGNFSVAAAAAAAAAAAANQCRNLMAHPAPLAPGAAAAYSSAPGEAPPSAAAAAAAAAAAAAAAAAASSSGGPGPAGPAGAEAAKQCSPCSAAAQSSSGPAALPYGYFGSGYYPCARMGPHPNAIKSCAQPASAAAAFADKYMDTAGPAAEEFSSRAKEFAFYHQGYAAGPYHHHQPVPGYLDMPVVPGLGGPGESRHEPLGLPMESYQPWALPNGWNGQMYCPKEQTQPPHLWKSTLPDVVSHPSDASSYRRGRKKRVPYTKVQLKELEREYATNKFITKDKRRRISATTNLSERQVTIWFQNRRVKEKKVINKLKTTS

For `COc1ccc([Si](C)(C)[C@@H]2[C@@H](CC(=O)N3CCC[C@H]3CO)O[C@]3(C(=O)N(C)c4c(Br)cc(C)cc43)[C@H]2C)cc1`, the composite z-score [1] was 0.0849 (inactive), the composite z-score (XIP peptide (Xip251-270)) was 0.507 and the z-score [2] was -0.949. For the same molecule, the z-score [3] was -6.11 (inactive), the z-score [4] was -0.477 (inactive) and the z-score [5] was -0.466 (inactive).

In the case of `CC(=O)Nc1cc(Br)ccc1C(=O)O`, the composite z-score [1] is reported as 1.16 (inactive), the composite z-score (XIP peptide (Xip251-270)) is reported as 0.53 and the z-score [2] is reported as 1.96. The z-score [3] was 0.273 (inactive), the z-score [4] was 0.1 (inactive) and the z-score [5] was 0.0714 (inactive).

For `NCCCCCNC(=O)[C@H]1C[C@H]2C(=O)NCC(=O)N2[C@H]1c1cccc(OCCO)c1`, the composite z-score [1] was 0.228 (inactive), the composite z-score (XIP peptide (Xip251-270)) was 0.781 and the z-score [2] was 0.222. For the same molecule, the z-score [3] was -1.68 (inactive), the z-score [4] was 0.0838 (inactive) and the z-score [5] was 0.179 (inactive).

In the case of `C[N+](C)(C)CCCCCCNC(=O)[C@H]1C[C@H]2C(=O)N3CCC[C@H]3C(=O)N2[C@H]1c1ccc(O)cc1`, the composite z-score [1] is reported as 1.07 (inactive), the composite z-score (XIP peptide (Xip251-270)) is reported as 0.276 and the z-score [2] is reported as -1.03. The z-score [3] was 0.0641 (inactive), the z-score [4] was -0.428 (inactive) and the z-score [5] was -0.356 (inactive).

With `CCCCCN1CC=CC23O[C@@H]4/C=C\CCCOC(=O)C4[C@H]2C(=O)N(CCCCCCO)[C@@H]3C1=O` (some centres undefined) the composite z-score [1] was 0.403 (inactive), the composite z-score (XIP peptide (Xip251-270)) was -0.0516 and the z-score [2] was -1.13. The z-score [3] was -5.27 (inactive), the z-score [4] was -0.792 (inactive) and the z-score [5] was -0.702 (inactive).

In the case of `CS(=O)(=O)CCOC(=O)C1=CC(CCCO)=CC(c2cccs2)N(Cc2cc3c(cc2Br)OCO3)C=C1C(=O)OCCS(C)(=O)=O` (centres undefined), the composite z-score [1] is reported as 0.555 (inactive), the composite z-score (XIP peptide (Xip251-270)) is reported as 0.634 and the z-score [2] is reported as -3.01. For the same molecule, the z-score [3] was -2.91 (inactive), the z-score [4] was -0.169 (inactive) and the z-score [5] was 0.132 (inactive).

For `CC(C)NC(=O)[C@@H]1c2ccccc2C(=O)N(Cc2ccccc2Cl)[C@H]1c1ccc(CO)cc1`, the composite z-score [1] was 0.989 (inactive), the composite z-score (XIP peptide (Xip251-270)) was 0.719 and the z-score [2] was -0.842. For the same molecule, the z-score [3] was -3.24 (inactive), the z-score [4] was 0.323 (inactive) and the z-score [5] was 0.667 (inactive).

With `COc1ccc(CCNC(=O)[C@@]2(Sc3ccc(C)cc3)CC(=O)N(Cc3ccccc3Cl)[C@@H]2c2ccc(CO)cc2I)cc1` the composite z-score [1] was 0.259 (inactive), the composite z-score (XIP peptide (Xip251-270)) was 0.391 and the z-score [2] was -0.694. The z-score [3] was -2.24 (inactive), the z-score [4] was 0.351 (inactive) and the z-score [5] was 0.606 (inactive).

With `COc1cccc(C(=O)O[C@H]2CC[C@]3(C)C4=C(CCC3C2(C)C)[C@]2(C)CC[C@H]([C@H](C)CCCC(C)C)[C@@]2(C)CC4)c1` (some centres undefined) the composite z-score [1] was -0.019 (inactive), the composite z-score (XIP peptide (Xip251-270)) was -0.519 and the z-score [2] was -0.0127. The z-score [3] was -0.87 (inactive), the z-score [4] was 0.811 (inactive) and the z-score [5] was 1.77 (inactive).

In the case of `COc1ccc([Si](C)(C)[C@H]2[C@H](CCn3cc([C@H](O)c4ccccc4)nn3)O[C@@]3(C(=O)N(Cc4cccc(N5CCC5=O)c4)c4ccccc43)[C@@H]2C)cc1`, the composite z-score [1] is reported as 0.275 (inactive), the composite z-score (XIP peptide (Xip251-270)) is reported as 0.444 and the z-score [2] is reported as -1.98. The z-score [3] was -2.56 (inactive), the z-score [4] was -1.17 (inactive) and the z-score [5] was -0.364 (inactive).

In the case of `CN(C)CCCNC(=O)[C@@]1(Cc2ccccc2I)c2ccccc2C(=O)N(Cc2ccccc2C(F)(F)F)[C@H]1c1ccc(CO)cc1`, the composite z-score [1] is reported as 0.165 (inactive), the composite z-score (XIP peptide (Xip251-270)) is reported as 0.514 and the z-score [2] is reported as -1.83. The z-score [3] was -2.47 (inactive), the z-score [4] was -0.239 (inactive) and the z-score [5] was -0.347 (inactive).

In the case of `CC(C)(C)OC(=O)CC[C@]1(C(=O)N2CCCCC2)N=C(c2ccc(OCCCO)cc2)O[C@H]1c1ccccc1N=[N+]=[N-]`, the composite z-score [1] is reported as 0.282 (inactive), the composite z-score (XIP peptide (Xip251-270)) is reported as 0.71 and the z-score [2] is reported as -1.75. For the same molecule, the z-score [3] was -2.92 (inactive), the z-score [4] was -0.0036 (inactive) and the z-score [5] was 0.212 (inactive).

With `NC(=O)NCC#Cc1ccc2c(c1)[C@]1(C(=O)N2)[C@H](C(=O)NC[C@H](O)c2ccccc2)[C@H]2C(=O)O[C@H](c3ccccc3)[C@H](c3ccccc3)N2[C@@H]1c1ccc(O)cc1` the composite z-score [1] was 5.26 (inactive), the composite z-score (XIP peptide (Xip251-270)) was 0.432 and the z-score [2] was 0.872. The z-score [3] was -4.24 (inactive), the z-score [4] was -0.0342 (inactive) and the z-score [5] was -0.468 (inactive).

In the case of `C=CCOC(=O)[C@@H]1[C@H]2C(=O)O[C@H](c3ccccc3)[C@H](c3ccccc3)N2[C@H](c2ccc(OCCOC(=O)[C@@H]3C[C@@H]4C(=O)NCC(=O)N4[C@@H]3c3cccc(OCCO)c3)cc2)[C@@]12C(=O)Nc1ccc(I)cc12`, the composite z-score [1] is reported as 0.567 (inactive), the composite z-score (XIP peptide (Xip251-270)) is reported as 0.765 and the z-score [2] is reported as -1.6. For the same molecule, the z-score [3] was 0.8 (inactive), the z-score [4] was 1.07 (inactive) and the z-score [5] was 0.783 (inactive).
